Measurements from ChEMBL document CHEMBL4808148, “HDAC6 screening dataset using tau-based substrate in an enzymatic assay yields selective inhibitors and activators” (2021).
About 150 (2.7%) of roughly 5,600 compounds showed an effect of 50% or more. Many of the other results were omitted from the sample, so strong results are more common in it than they were.

Legend:
[1] = target: T1, Protein deacetylase HDAC6 (Homo sapiens) (UniProt Q9UBN7); conditions: at 10 µM
T1 sequence (whole entry): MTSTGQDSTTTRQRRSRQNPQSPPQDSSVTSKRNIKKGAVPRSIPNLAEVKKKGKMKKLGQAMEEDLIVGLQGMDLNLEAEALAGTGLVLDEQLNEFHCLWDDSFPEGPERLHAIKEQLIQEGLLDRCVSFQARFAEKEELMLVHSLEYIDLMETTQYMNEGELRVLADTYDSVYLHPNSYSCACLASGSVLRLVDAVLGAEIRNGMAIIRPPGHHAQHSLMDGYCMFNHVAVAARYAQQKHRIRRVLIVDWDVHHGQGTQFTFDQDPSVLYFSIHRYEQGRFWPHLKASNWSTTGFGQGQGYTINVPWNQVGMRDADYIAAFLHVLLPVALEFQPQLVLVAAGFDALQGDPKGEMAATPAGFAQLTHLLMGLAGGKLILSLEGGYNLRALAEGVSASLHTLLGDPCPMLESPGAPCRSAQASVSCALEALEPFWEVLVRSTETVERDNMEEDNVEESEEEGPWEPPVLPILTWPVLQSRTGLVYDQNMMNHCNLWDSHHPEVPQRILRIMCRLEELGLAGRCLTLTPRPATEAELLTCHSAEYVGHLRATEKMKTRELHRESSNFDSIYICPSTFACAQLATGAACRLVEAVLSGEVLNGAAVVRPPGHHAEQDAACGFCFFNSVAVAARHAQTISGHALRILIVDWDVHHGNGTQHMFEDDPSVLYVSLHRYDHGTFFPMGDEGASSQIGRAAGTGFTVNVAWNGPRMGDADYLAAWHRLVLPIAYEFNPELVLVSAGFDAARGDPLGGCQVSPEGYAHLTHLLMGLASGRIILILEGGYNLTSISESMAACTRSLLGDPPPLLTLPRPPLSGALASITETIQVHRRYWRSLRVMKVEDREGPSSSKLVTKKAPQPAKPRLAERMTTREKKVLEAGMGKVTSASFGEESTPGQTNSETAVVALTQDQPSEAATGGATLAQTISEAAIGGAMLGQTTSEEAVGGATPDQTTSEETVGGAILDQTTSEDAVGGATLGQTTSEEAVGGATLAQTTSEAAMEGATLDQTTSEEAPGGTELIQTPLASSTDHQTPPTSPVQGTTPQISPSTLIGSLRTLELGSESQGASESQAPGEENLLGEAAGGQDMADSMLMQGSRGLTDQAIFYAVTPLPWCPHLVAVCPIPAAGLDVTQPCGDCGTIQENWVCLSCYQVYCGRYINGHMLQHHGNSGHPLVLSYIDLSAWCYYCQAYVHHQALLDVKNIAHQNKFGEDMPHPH

[2] = target: Protein deacetylase HDAC6 (Homo sapiens) (UniProt Q9UBN7); conditions: at 10 µM; remark: listed apart in the source

Molecule	inhibition [1]	inhibition [2]
N=C(N)c1ccc(/N=N/Nc2ccc(C(=N)N)cc2)cc1	-8.86%	
CCCCOC(=O)c1cc2c(cn1)[nH]c1ccccc12	36%	
N[C@@H]1c2cccnc2[C@H](OC(=O)N2CCC(n3c(=O)[nH]c4ncccc43)CC2)CC[C@H]1c1cccc(F)c1F	-1.43%	
O=c1c(O)c(-c2ccc(O)cc2O)oc2cc(O)cc(O)c12	2.84%	
Clc1cccc(/C=N/C=N/c2cccc(Cl)c2)c1	1.42%	
N=C(N)NC(=N)Nc1cccc(Cl)c1	-4.52%	
CCN(CC)c1ccc(C(=C2C=CC(=[N+](CC)CC)C=C2)c2ccccc2)cc1	58.6%	
COc1ccc(-c2c(C)c(C(=O)NN3CCCCC3)nn2-c2ccc(Cl)cc2Cl)cc1	3.52%	
CCC(CC)Nc1nc(C)c(-c2ccc(OC(F)(F)F)cc2OC)nc1OC	-3.03%	
O=C1[C@@H]2[C@H]3CC[C@H](C3)[C@@H]2C(=O)N1CCCCN1CCN(c2ncccn2)CC1	6.98%	
Cc1ccc(CCCO)c(NCc2ccc3nc(NCCCN4CCOCC4)n(Cc4nc(C)ccc4O)c3c2)c1	-5.63%	
CN(C)c1ccc(/C=C2\C(=O)Nc3ccccc32)cc1	96.3%	
Cc1cccc(-c2n[nH]cc2-c2ccc3ncccc3n2)n1	-0.98%	
CN[C@H](CNC(=O)N1CCC[C@@H]([C@@H](OCCNC(=O)OC)c2cccc(Cl)c2)C1)C[C@H]1CCCOC1	8.55%	
O=C(Nc1ccncc1)c1cc([N+](=O)[O-])ccc1Cl	-9.26%	
N#Cc1cccc(C(=O)Nc2cc(-c3ccccc3)nn2-c2ccccc2)c1	12.2%	
COc1cc2ncnc(Nc3cccc(Br)c3)c2cc1OC	-6.11%	
C=C1CC/C=C(\C)CC[C@@H]2[C@@H]1CC2(C)C	2.39%	
CCCCOc1nc(N)c2c(n1)N(Cc1cccc(CN3CCCC3)c1)CC(=O)N2	3.13%	
O=C(O)c1cc(N2N=C(C(F)(F)F)/C(=C/c3ccc(-c4ccccc4)o3)C2=O)ccc1Cl	-1.26%	
O=C(Nc1ccc(O)cc1)c1ccccc1O	44.6%	
Cc1cccc(C)c1NC(=O)/N=C1\CCCN1C	-2.32%	
O=C(CCCCCCC(=O)NO)NO	96.5%	
CCCC(=O)N1CCCN(c2nc(N)c3cc(OC)c(OC)cc3n2)CC1	15.5%	
NS(=O)(=O)C#Cc1ccccc1	-5.38%	

Molecule	inhibition [1]	inhibition [2]
Cc1ccc(-c2[nH]nc3c2C(c2cccc(O)c2)N(c2ccc(C(=O)O)cc2)C3=O)cc1 (centres undefined)	-3.95%	
COc1ccc(C(=O)c2ccc(C)cc2)c(O)c1	5.59%	
N#C/C(=C\c1ccc(O)c(O)c1)C(=O)NCCCc1ccccc1	17.5%	
CNC(=O)c1ccccc1Sc1ccc2c(/C=C/c3ccccn3)n[nH]c2c1	98.1%	
Cc1ccccc1/N=N/c1ccc(/N=N/c2c(O)ccc3ccccc23)c(C)c1	0.88%	
c1ccc(N2CCN(Cc3nc4ccccc4[nH]3)CC2)nc1	1.74%	
FLUPENTIXOL, CHEMBL6066864		14.4%
CC(C)(N)c1nc(-c2ccc(OC(F)(F)F)cc2)c[nH]1	3.83%	
O=C(O)c1cc([N+](=O)[O-])ccc1NCCCc1ccccc1	52.3%	
COC(=O)Nc1nc2cc(C(=O)c3ccccc3)ccc2[nH]1	6.52%	
Cc1c(CN2CCN(C(=O)[C@H](C)O)CC2)sc2c(N3CCOCC3)nc(-c3cnc(N)nc3)nc12	-2.64%	
CC1(C)CCC(C)(C)c2cc(NC(=O)c3ccc(C(=O)O)cc3)ccc21	-2.96%	
O=C(NCCO)c1cc(C(=O)NCCO)cc(C(=O)NCCO)c1	-2.63%	
CC(C)Oc1ccc2c(=O)c3cc(C(=O)O)ccc3oc2c1	76.3%	
O=c1c(-c2ccc(O)cc2)coc2cc(O)ccc12	76%	
CO[C@H]1CC[C@@H](C(=O)c2ccc3nc4c(cc3c2)CCCO4)CC1	1.73%	
Oc1ccc2c(c1)CC[C@H](c1ccccc1)[C@@H]2c1ccc(OCCN2CCCC2)cc1	-2.46%	
N#C/C(=C\c1cccn1S(=O)(=O)c1cccc([N+](=O)[O-])c1)S(=O)(=O)c1ccc(F)cc1	6.35%	
OC(CN1CCNCC1)Cn1c2ccc(Br)cc2c2cc(Br)ccc21 (centres undefined)	-4.75%	
COc1ccc(-c2cc(=O)c3c(O)cc(O)cc3o2)cc1O	52.3%	
SPIRAMYCIN, CHEMBL6195749		-1.63%
N[C@@H](CC(=O)NO)C(=O)O	-1.74%	
CSc1ccc(OCc2ncc([N+](=O)[O-])n2C)cc1	20.2%	
CCCCOCCOc1nc(-c2ccc(C(=O)O)c(F)c2)sc1C	0.11%	
CCCCOc1ccc(CC(=O)NO)cc1	75.5%	

Molecule	inhibition [1]	inhibition [2]
O=C(Nc1ccc2[nH]ccc2c1)c1ccccc1	49.3%	
O=C(/C=C/c1ccc2c(c1)OCO2)N1CCCCC1	67.8%	
O=C(c1ccc2nccnc2c1)N1CCCCC1	-1.26%	
COC(=O)c1ccc(O)cc1	11.4%	
O=C(Nc1ccc(C(=O)O)c(O)c1)c1ccccc1	95.5%	
C/N=c1/nc(-c2ccccc2)n(-c2ccccc2)s1	69.9%	
COc1cc2c(=O)c(-c3ccc(O)cc3)coc2cc1O	96.6%	
N[C@H](C(=O)O)c1ccc(O)c(C(=O)O)c1	-4.47%	
O=C(O)c1ccc(CN2CCC(CN[C@@H]3C[C@H]3c3ccccc3)CC2)cc1	8.19%	
CC(=O)c1ccc2c(c1)[C@@H]1C=CC[C@@H]1[C@H](c1cc3c(cc1Br)OCO3)N2	-3.37%	
Cc1noc(C)c1-c1cc(O)cc(C(O)c2ccccc2)c1 (centres undefined)	2.55%	
O=C(CCCCCCCn1cc(-c2cccnc2)nn1)Nc1ccccc1-c1ccccc1	-3.08%	
NC(=O)CCCCn1ccc(/N=C(\N)NCC(F)(F)F)n1	-7.78%	
O=C(/C=C/c1cccc(S(=O)(=O)Nc2ccccc2)c1)NO	97.7%	
CN(C)Cc1ccc(S(=O)(=O)n2ccc(/C=C/C(=O)NO)c2)cc1	97.8%	
CN(C)C(=O)COC(=O)Cc1ccc(OC(=O)c2ccc(NC(=N)N)cc2)cc1	96.5%	
COc1cc2c(NC3CCN(C)CC3)nc(N3CCCN(C)CC3)nc2cc1OCCOCCN(C)C	4.62%	
Cc1cc(/C(=C\Nc2ccc(Cl)cc2)C(=O)Nc2ccc(Cl)cc2)on1	-2.63%	
OC(c1ccc(-c2ccc(CN3CCN(Cc4ccncc4)CC3)cc2)c(F)c1)(C(F)(F)F)C(F)(F)F	-2.34%	
Cc1ccc(S(=O)(=O)OCC(=O)Nc2ccc(C(=O)O)c(O)c2)cc1	-5.6%	
O=C(O)c1ccc2nc(-c3cc(Cl)cc(Cl)c3)oc2c1	99.2%	
O=c1c(O[C@@H]2O[C@H](CO)[C@H](O)[C@H](O)[C@H]2O)c(-c2ccc(O)c(O)c2)oc2cc(O)cc(O)c12	11.7%	
N=C(N)NCCC[C@H](N)C(=O)NCC(=O)N[C@@H](CC(=O)O)C(=O)N[C@@H](CO)C(=O)O	5.37%	
Cc1ccc2c(N3CCN(CCc4cccc(N5CCNC5=O)c4)CC3)cccc2n1	-3.2%	
CC(=O)Nc1ncc([N+](=O)[O-])s1	-3.88%	

Molecule	inhibition [1]	inhibition [2]
Oc1cccc(O)c1	5.02%	
COc1cc(C(=O)OCCCN2CCCN(CCCOC(=O)c3cc(OC)c(OC)c(OC)c3)CC2)cc(OC)c1OC	-3.62%	
NS(=O)(=O)c1ccc(NC(=O)Nc2ccc(F)cc2)cc1	0.46%	
Oc1cccc(-c2c3nc(c(-c4cccc(O)c4)c4ccc([nH]4)c(-c4cccc(O)c4)c4nc(c(-c5cccc(O)c5)c5ccc2[nH]5)CC4)C=C3)c1	2.63%	
COc1cc2nc(N3CCN(C(=O)C4CCCO4)CC3)nc(N)c2cc1OC (centres undefined)	79%	
COC(=O)CC1CC(c2ccc(O)cc2)=NO1 (centres undefined)	68.8%	
Cc1ccc(NC2=CC(=O)c3sc(C)nc3C2=O)cc1	58.6%	
CO/N=C1\C[C@@H](C(=O)NC[C@@H](O)c2ccccc2)N(C(=O)c2ccc(-c3ccccc3C)cc2)C1	-5.99%	
CCc1nc(C(N)=O)c(Nc2ccc(N3CCC(N4CCN(C)CC4)CC3)c(OC)c2)nc1NC1CCOCC1	0.8%	
COc1ccccc1C(=O)Nc1cccc(NC(=O)c2cccc(C)c2)c1	8.47%	
COc1ccc(CNC(=O)c2sc3nc(C)cc(C)c3c2N)cc1	13.2%	
CCCc1c(OCCCOc2ccc(OCC(=O)O)cc2)ccc(CC=O)c1O	-1.53%	
COc1cc2c(c(OC)c1OC)-c1c(cc3c(c1OC)OCO3)C[C@@H](C)[C@@H](C)C2	-5.94%	
COc1ccc(-c2cc(=O)c3c(OC)c(OC)c(OC)c(OC)c3o2)cc1	-4.13%	
N#Cc1cccc(-c2c[nH]c3ncnc(N4CCOCC4)c23)c1	-3.83%	
CC(=O)N[C@H](Cc1c[nH]c2ccccc12)C(=O)OCc1cc(C(F)(F)F)cc(C(F)(F)F)c1	-8.38%	
Cc1ccc(S(=O)(=O)Nc2nc3ccccc3nc2Nc2ccc3nsnc3c2)cc1	1.65%	
COc1cc2nc(N3CCN(C(=O)COc4c(OC)cccc4C(C)C)CC3)nc(N)c2cc1OC	4.56%	
CCCCCCCCCCCCCCCC(=O)NCCO	-0.28%	
CNCCCC1(c2ccccc2)OC(C)(C)c2ccccc21 (centres undefined)	-1.2%	
BIS(MALTOLATO)OXOVANADIUM(IV), CHEMBL286447		1.5%
COc1ccc(Cl)cc1C(=O)NCCc1ccc(C(=O)O)cc1	-2.67%	
CCc1c(C(=O)Nc2cc(S(=O)(=O)N(CC)CC)ccc2O)[nH]c(C)c1C(C)=O	-2.94%	
CCCC[C@@H](NC(=O)[C@@H](Cc1cn(C(=O)OC)c2ccccc12)NC(=O)[C@H](CC(C)(C)C)NC(=O)N1[C@H](C)CCC[C@@H]1C)C(=O)O	-9.33%	
